From PubChem BioAssay AID485270 (The Scripps Research Institute Molecular Screening Center, 2010)
Out of some 330,000 compounds screened, about 5,800 (1.8%) were called active. Cut-off read from the data, not from the text of the source: active = inhibition mostly above about 38% (no sharp cut-off); inactive = mostly below about 40%. Many of the other results were omitted from the sample, so actives are more common in it than they were.

target: Orexin/Hypocretin receptor type 1 (Homo sapiens) (UniProt O43613); experiment: blocks the human orexin 1 receptor (AID 485270); details: OX1R-expressing cells, FRET antagonist read-out; at 6.6 µM; stronger effect = higher value;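 note: 0% = agonist challenge alone and 100% = reference antagonist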
Sequence (O43613 whole entry, looked up): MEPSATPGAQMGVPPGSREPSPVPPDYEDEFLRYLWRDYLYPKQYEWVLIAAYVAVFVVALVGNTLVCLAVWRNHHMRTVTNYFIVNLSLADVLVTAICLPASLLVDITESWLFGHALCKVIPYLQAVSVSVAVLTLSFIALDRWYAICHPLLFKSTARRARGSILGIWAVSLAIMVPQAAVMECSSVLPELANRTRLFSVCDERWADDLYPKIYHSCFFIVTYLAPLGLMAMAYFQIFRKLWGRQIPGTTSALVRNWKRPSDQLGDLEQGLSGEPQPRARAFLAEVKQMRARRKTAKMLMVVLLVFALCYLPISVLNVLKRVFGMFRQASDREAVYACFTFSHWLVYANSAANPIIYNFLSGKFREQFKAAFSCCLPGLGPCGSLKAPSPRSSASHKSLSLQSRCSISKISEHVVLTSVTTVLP

SMILES | inhibition
Cc1ccc2nc3c(cc(C(=O)NCCc4ccccc4)c(=N)n3CC3CCCO3)c(=O)n2c1 (centres undefined) | 57.5% (active)
CN1CCN(C(=O)c2ccc(-c3ccc(Br)cc3)o2)CC1 | 8.86% (inactive)
Cc1cc(CNC(=O)c2cccc([N+](=O)[O-])c2)c2ccccc2n1 | 58.6% (inactive)
O=C(OCC(=O)N1CCN(c2ccccc2)CC1)c1ccc([N+](=O)[O-])s1 | 42.6% (active)
Cc1ccc(N(CC(=O)Nc2cc(C)cc(C)c2)S(=O)(=O)c2cccc3nonc23)cc1 | 46.5% (active)
CCN(C[C@H]1N[C@@](CC)(C(=O)OC)[C@H]2C(=O)N(Cc3ccccc3)C(=O)[C@@H]12)S(=O)(=O)c1ccccc1 | 6.85% (inactive)
Cc1ccsc1C(=O)N/N=C/c1ccc([N+](=O)[O-])cc1 | 53.6% (inactive)
COc1ccc(C(=O)c2c(C)oc3cc([N+](=O)[O-])c(O)c([N+](=O)[O-])c23)cc1 | 30.6% (inactive)
COc1ccccc1N1CCN(S(=O)(=O)c2ccc(Cl)cc2)CC1 | 4.56% (inactive)
CC1CCN(c2ccc([N+](=O)[O-])cc2C(N)=O)CC1 | 65.8% (inactive)
c1ccc(-c2cc(-c3ccccc3)[nH]n2)cc1 | 10.7% (inactive)
Cc1nc(N2CCOCC2)nc2c1CCCC2 | 5.29% (inactive)
COc1cc(NC(=O)Nc2ccc(C)cc2)cc([N+](=O)[O-])c1 | 45.8% (active)
COc1ccc(C(=O)COC(=O)c2ccc([N+](=O)[O-])s2)cc1OC | 38.5% (active)
COc1cc(OC)cc(C(=O)NC(C(=O)N2CCC2)C(C)C)c1 (centres undefined) | 4.23% (inactive)
COc1ccc(S(=O)(=O)N(C)C[C@@H]2Oc3ccc(NC(=O)Nc4c(C)noc4C)cc3C(=O)N([C@H](C)CO)C[C@@H]2C)cc1 | 5.98% (inactive)
O=C(C[C@@H]1C/C=C\CCC(=O)OC[C@@H]2CCCN2C1=O)NCCO | 4.18% (inactive)
COc1ccc(S(=O)(=O)Nc2cccc3c2O[C@H](CN(C)S(=O)(=O)c2ccc(OC)cc2)[C@@H](C)CN([C@H](C)CO)C3=O)cc1 | -2.59% (inactive)
CCCOc1ccc(Cc2c(O)nc(SC)[nH]c2=O)cc1C | 11.5% (inactive)
CN(C)C(=O)CCc1ccc2c3c([nH]c2c1)[C@]1(CCC2CCCC2)[C@@H](C(=O)N2CCOCC2)C[C@H](CC(=O)NCc2ccco2)C(=O)N1CC3 | 5.29% (inactive)
Cc1ccc(C(=O)NCC(=O)NC2CC2)cc1 | -0.69% (inactive)
O=C(O)c1ccccc1CSc1nc2ccccc2s1 | 5.76% (inactive)
Nc1nc(SCC(=O)Nc2ccc(Cl)c([N+](=O)[O-])c2)n[nH]1 | 0.57% (inactive)

SMILES | inhibition
Cc1cc(/C=N/NC(=O)c2cccnc2)c(C)n1CC(C)C | 3.61% (inactive)
CCN1/C(=C/c2ccc3ccc(C)cc3[n+]2CC)Sc2ccccc21 | 38.5% (inactive)
COc1ccc(CNC(=O)C[C@H]2C[C@H](C(=O)N3CCOCC3)[C@@]3(C)c4[nH]c5cc(CCC(=O)N(C)C)ccc5c4CCN3C2=O)cc1OC | 1.77% (inactive)
CN(CCC1CCOCC1)Cc1cn[nH]c1-c1ccc(-c2ccccc2)cc1 | 7.23% (inactive)
CCCS(=O)(=O)N1CCC(CCOc2ccccc2)(C(=O)OCC)CC1 | 17.7% (inactive)
COc1ccc2[nH]c3c(c2c1)CCN1C(=O)C(CC(=O)NCCCN(C)C)C[C@H](C(=O)N2CCOCC2)[C@@]31CCC1CCCC1 (some centres undefined) | -1.98% (inactive)
CCC(C)c1ccc(NC(=O)COC(=O)C2CCCC2)cc1 (centres undefined) | 5.25% (inactive)
COc1ccc(CCNC(=O)COC(=O)Cc2ccccc2F)cc1 | 2.3% (inactive)
Cc1ccc(C(=O)NNC(=O)CSc2nnc3ccccn23)cc1 | 0.4% (inactive)
CC[C@]12c3[nH]c4cc(CCC(=O)N(C)C)ccc4c3CCN1C(=O)[C@@H](CC(=O)NCCCn1ccnc1)C[C@@H]2C(=O)N1CCN(C(=O)C2CC2)CC1 | 10.3% (inactive)
CC[C@]12c3[nH]c4cc(CCC(=O)N(C)C)ccc4c3CCN1C(=O)[C@@H](CC(=O)NCCCN(C)C)C[C@@H]2C(=O)N1CCN(C(=O)c2ccco2)CC1 | -2.47% (inactive)
CC(C)(C)OC(=O)CNC(=O)c1[nH]cnc1C(=O)N[C@@H](CCCCN)C(=O)OC(C)(C)C | 10.9% (inactive)
COc1cccc(CNC(=O)CN2C(=O)NC(Cc3ccccc3)(c3ccccc3)C2=O)c1 (centres undefined) | 40.8% (active)
O=C1OCCN1C(=O)[C@H]1[C@H](c2ccccc2)C(c2ccc(F)cc2)=NN1c1ccccc1 | 5.3% (inactive)
COc1cc(/C=C2\Oc3ccc(C#Cc4ccc(O)cc4)cc3C2=O)cc(OC)c1 | 2.43% (inactive)
CCOc1ccc(N(CC)S(=O)(=O)c2cccc3nsnc23)cc1 | 21.1% (inactive)
Nn1c(SCC(=O)Nc2ccc3c(c2)CCC3)nnc1C1CC1 | 10.2% (inactive)
CC(NCC(=O)Nc1ccccc1C(=O)NC1CC1)c1ccccc1Cl (centres undefined) | 29.4% (active)
COc1cc(Cl)ccc1OCc1cc(C(=O)N2CC[C@@H]3CCCC[C@H]3C2)no1 | -0.82% (inactive)
CCOC(=O)C1CCCN(C(=O)CSc2nnc3nc(C)cc(C)n23)C1 (centres undefined) | 0.28% (inactive)
O=c1ccc2c(-c3ccccc3S(=O)(=O)O)c3ccc(O)c(O)c3oc-2c1O | 55.9% (active)
COC(=O)c1cccc(NC(=O)c2cccc(N3C(=O)CCC3=O)c2)c1 | 4.2% (inactive)
Cc1noc(C)c1NC(=O)Nc1ccc2c(c1)C(=O)N([C@H](C)CO)C[C@H](C)[C@@H](CN(C)C(=O)Nc1ccc(C(F)(F)F)cc1)O2 | 7.42% (inactive)

SMILES | inhibition
O=C(COc1ccc([N+](=O)[O-])cc1Cl)Nc1ccc2[nH]c(=O)[nH]c2c1 | 9.15% (inactive)
Cc1ccc(S(=O)(=O)N/N=C\c2cc3c(cc2[N+](=O)[O-])OCO3)cc1 | 29.4% (inactive)
Cc1onc(-c2c(F)cccc2Cl)c1C(=O)OCC(=O)N1C(C)CCCC1C (centres undefined) | 17.2% (inactive)
CCCCC[C@@H]1C=C(C(=O)O)[C@H](c2ccc(C#N)cc2)N1S(=O)(=O)c1ccc(C)cc1 | 10.8% (inactive)
CC(NS(=O)(=O)c1ccc(OCC(=O)N2CCCC2)cc1)c1ccccc1 (centres undefined) | 2.37% (inactive)
Cc1oc2c(c1C(=O)N1CCOCC1)C(=O)c1ccccc1C2=O | 90.1% (active)
O=C(NCCN1C(=O)S/C(=C\c2cccnc2)C1=O)c1cccc(OC(F)F)c1 | 33.8% (inactive)
Nc1[nH][nH]c(=O)c1N=Nc1ccc2c(c1)OCO2 | 84.8% (active)
O=C(N/N=C/c1ccc2c(c1)OCO2)C(=O)N1CCCC1 | 15% (inactive)
CC(=O)c1c(C)[nH]c(C(=O)COC(=O)c2cccc(S(=O)(=O)N(C)c3ccccc3)c2)c1C | 69.6% (active)
COc1ccc(/C=N/NC(=O)c2ccc3c(c2)OCCO3)c(OC)c1 | 22.9% (inactive)
CCOCN(C(=O)Cn1c(C(C)O)nc2ccccc21)c1c(C)cccc1CC (centres undefined) | 24% (inactive)
CC(C#N)OC(=O)c1cccnc1SCC(=O)Nc1ccc2c(c1)OCO2 (centres undefined) | 8.21% (inactive)
Nc1ncnc2c1ncn2[C@@H]1O[C@H](CNCc2cccn2-c2nccs2)[C@@H](O)[C@H]1O | 5.52% (inactive)
Cc1nnc2n1N=C(c1ccccc1)CS2 | -1.51% (inactive)
Cc1ccc(OCc2cc(C(=O)N(C)CCc3ccccc3)no2)cc1C | 27.7% (inactive)
COc1cc(NC(=O)COC(=O)c2cc(S(=O)(=O)N3CCOCC3)ccc2F)cc(OC)c1 | 15.3% (inactive)
COc1ccc2c(CC(=O)NNC(=O)c3ccccc3F)coc2c1 | 7.98% (inactive)
Cc1ccc(CCNC(=O)C2CCN(S(=O)(=O)N3CCCC3)CC2)cc1 | 6.73% (inactive)
COc1ccc(Nc2oc(-c3ccccc3Cl)nc2C#N)cc1 | 29.4% (inactive)
N#Cc1c(NCCO)ccc([N+](=O)[O-])c1NCCO | 49.8% (active)
O=C(c1ccc(S(=O)(=O)NCc2ccco2)cc1)N1CCN(c2ccccc2)CC1 | 11.5% (inactive)
CCC(C)(C)NC(=O)C(c1ccccn1)N(C(=O)c1csnn1)c1ccccc1 (centres undefined) | 6.1% (inactive)

SMILES | inhibition
O=C(COC(=O)/C=C/c1cccc(Cl)c1)NCc1cccs1 | 5.6% (inactive)
CC[C@]1(C(=O)OC)[C@H]2C(=O)N(Cc3ccccc3)C(=O)[C@H]2[C@H]2CN=C(SCc3ccc(C#N)cc3)N21 | 4.34% (inactive)
CCCC(CNC(=O)COC(=O)C1=NNC(=O)CC1)c1ccc(Cl)cc1Cl (centres undefined) | 9.27% (inactive)
O=[N+]([O-])c1ccccc1Nc1ccc(O)cc1 | 50.7% (inactive)
COc1ccc(-c2c(C)cc3oc(=O)cc(-c4ccccc4)c3c2C)cc1C=O | 4.68% (inactive)
O=C(CNC(=O)c1ccco1)NNC(=O)c1ccc(Br)cc1 | 1.51% (inactive)
O=C(CSCc1ccccc1)Nc1ccccc1 | 4.92% (inactive)
CCC(CO)Oc1cc(NC(=O)c2ccc(Cl)cc2)c2ncn(C(C)C)c2c1 (centres undefined) | 0.25% (inactive)
Cc1ccc(S(=O)(=O)N2[C@@H](c3ccccc3F)C(C(=O)O)=CC[C@H]2c2ccc(Cl)cc2)cc1 | 64.8% (active)
CC(NC(=O)COC(=O)Cn1cc(C(F)(F)F)ccc1=O)c1ccccc1 (centres undefined) | 3.44% (inactive)
CN(C(=O)c1cccc(NC(=O)Cc2ccc([N+](=O)[O-])cc2)c1)C1CCC1 | 2.95% (inactive)
COc1ccc(N2C(=O)c3cccc4cccc(c34)C2=O)nn1 | 62.1% (active)
COc1cccc(/C=C/c2ccc3ccccc3n2)c1OC(C)=O | 92% (active)
CN(CC(=O)O)C(=O)c1ccccc1 | 11.7% (inactive)
C[C@H](CO)N1C[C@H](C)[C@@H](CN(C)C(=O)Nc2ccc3c(c2)OCO3)Oc2c(cccc2N(C)C)C1=O | -4.67% (inactive)
CCCCN(C)CCCNC(=O)c1cc(-c2cccs2)nc2ccccc12 | 13.3% (inactive)
O=[N+]([O-])c1ccc(N=Cc2c(O)ccc3ccccc23)cc1 | 26.6% (inactive)
COc1ccc(CNC(=O)C(NS(=O)(=O)c2cccc3nsnc23)C(C)C)cc1 (centres undefined) | 26.5% (inactive)
CC(NC(=O)c1ccccc1C(=O)O)c1ccc(-n2ccnc2)cc1 (centres undefined) | 14.7% (inactive)
O=C(C[C@H]1C[C@H](C(=O)N2CCOCC2)[C@@]2(CCC3CCCC3)c3[nH]c4ccc(Cl)cc4c3CCN2C1=O)NCc1ccco1 | 14.4% (inactive)
